From PubChem BioAssay AID1159580 (chemical genetic matrix, 2015)
Several values for one entry are separate records, joined by “and”; a condition that tells them apart may be missing. Equal entries are not always repeated. Out of some 5,500 compounds screened, about 2,000 (36%) were called active. Roughly 18% stayed inconclusive and do not appear here. No stated cut-off is given here; in the data, active means normalized growth mostly below about 0.91 (no sharp cut-off); inconclusive means no clear call, values can overlap the other calls; inactive means mostly above about 0.92. Some of the results follow.

Experiment: chemical genetic growth profiling, strain panel (AID 1159580);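 further: tested at 20 µM; growth read once vehicle control cultures reached saturation at 30 °C; 1 = growth at the plate median or of vehicle wells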
Details: growth OD

Measured: normalized growth

CO[C@H]1[C@H](O)[C@@H](O[C@H]2CC[C@]3(C=O)C4CC[C@]5(C)[C@@H](C6=CC(=O)OC6)CC[C@]5(O)C4CC[C@@H]3C2)O[C@@H](C)[C@@H]1O (some centres not stated)
inactive: S. cerevisiae deletion strains, locus YAL013W, strain DEP1, stronger effect = lower value 0.982 | S. cerevisiae deletion strains, locus YBR021W, strain FUR4, stronger effect = lower value 1.01 | S. cerevisiae deletion strains, locus YBR229C, strain ROT2, stronger effect = lower value 0.959 | S. cerevisiae deletion strains, locus YCL029C, strain bik1, stronger effect = lower value 0.993 | S. cerevisiae deletion strains, locus YDL035C, strain GPR1, stronger effect = lower value 0.986 | S. cerevisiae deletion strains, locus YDL074C, strain BRE1, stronger effect = lower value 1.01 | S. cerevisiae deletion strains, locus YDL101C, strain DUN1, stronger effect = lower value 0.973 | S. cerevisiae deletion strains, locus YDL134C, strain PPH21, stronger effect = lower value 0.986 | S. cerevisiae deletion strains, locus YDL185W, strain tfp1, stronger effect = lower value 0.989 | S. cerevisiae deletion strains, locus YDL192W, strain arf1, stronger effect = lower value 0.99 | S. cerevisiae deletion strains, locus YDR101C, strain arx1, stronger effect = lower value 1 | S. cerevisiae deletion strains, locus YDR150W, strain NUM1, stronger effect = lower value 0.966 | S. cerevisiae deletion strains, locus YDR162C, strain NBP2, stronger effect = lower value 0.978 | S. cerevisiae deletion strains, locus YDR318W, strain mcm21, stronger effect = lower value 1.01 | S. cerevisiae deletion strains, locus YDR388W, stronger effect = lower value 0.999 | S. cerevisiae deletion strains, locus YDR502C, strain sam2, stronger effect = lower value 0.992 | S. cerevisiae deletion strains, locus YEL061C, strain CIN8, stronger effect = lower value 0.984 | S. cerevisiae deletion strains, locus YER110C, stronger effect = lower value 0.973 | S. cerevisiae deletion strains, locus YER155C, strain BEM2, stronger effect = lower value 0.997 | S. cerevisiae deletion strains, locus YER167W, strain BCK2, stronger effect = lower value 0.995 | S. cerevisiae deletion strains, locus YGL078C, strain dbp3, stronger effect = lower value 0.986 | S. cerevisiae deletion strains, locus YGL086W, strain mad1, stronger effect = lower value 0.989 | S. cerevisiae deletion strains, locus YGL248W, strain PDE1, stronger effect = lower value 0.973 | S. cerevisiae deletion strains, locus YGR078C, strain PAC10, stronger effect = lower value 1 | S. cerevisiae deletion strains, locus YGR135W, strain pre9, stronger effect = lower value 1 | S. cerevisiae deletion strains, locus YGR229C, strain SMI1, stronger effect = lower value 0.996 | S. cerevisiae deletion strains, locus YGR252W, strain gcn5, stronger effect = lower value 0.999 | S. cerevisiae deletion strains, locus YHR030C, strain SLT2, stronger effect = lower value 0.987 and 0.975 | S. cerevisiae deletion strains, locus YHR079C, strain IRE1 (second series), stronger effect = lower value 0.99 | S. cerevisiae deletion strains, locus YHR079C, strain IRE1, stronger effect = lower value 0.965 | S. cerevisiae deletion strains, locus YHR094C, strain hxt1, stronger effect = lower value 0.988 | S. cerevisiae deletion strains, locus YHR129C, strain ARP1, stronger effect = lower value 0.996 | S. cerevisiae deletion strains, locus YHR200W, strain rpn10, stronger effect = lower value 0.999 | S. cerevisiae deletion strains, locus YIL066C, strain RNR3, stronger effect = lower value 0.968 | S. cerevisiae deletion strains, locus YIL073C, strain SPO22, stronger effect = lower value 0.994 | S. cerevisiae deletion strains, locus YIL125W, strain kgd1, stronger effect = lower value 0.98 | S. cerevisiae deletion strains, locus YIR030C, strain dcg1, stronger effect = lower value 0.982 | S. cerevisiae deletion strains, locus YJL095W, strain BCK1, stronger effect = lower value 1.04 and 0.973 | S. cerevisiae deletion strains, locus YJL134W, strain LCB3, stronger effect = lower value 0.981 | S. cerevisiae deletion strains, locus YJL168C, strain set2, stronger effect = lower value 0.992 | S. cerevisiae deletion strains, locus YJL187C, strain SWE1 (second series), stronger effect = lower value 0.99 | S. cerevisiae deletion strains, locus YJR043C, strain POL32, stronger effect = lower value 1.01 | S. cerevisiae deletion strains, locus YJR066W, strain TOR1, stronger effect = lower value 0.972 | S. cerevisiae deletion strains, locus YJR075W, strain HOC1, stronger effect = lower value 0.998 | S. cerevisiae deletion strains, locus YKL009W, strain mrt4, stronger effect = lower value 0.943 | S. cerevisiae deletion strains, locus YKL068W, stronger effect = lower value 0.994 | S. cerevisiae deletion strains, locus YKL085W, strain MDH1 (second series), stronger effect = lower value 0.98 | S. cerevisiae deletion strains, locus YKL085W, strain MDH1, stronger effect = lower value 0.98 | S. cerevisiae deletion strains, locus YKL190W, strain CNB1, stronger effect = lower value 0.991 | S. cerevisiae deletion strains, locus YKR001C, strain vps1, stronger effect = lower value 0.993 | S. cerevisiae deletion strains, locus YLR039C, strain RIC1, stronger effect = lower value 0.969 | S. cerevisiae deletion strains, locus YLR058C, strain SHM2, stronger effect = lower value 0.965 | S. cerevisiae deletion strains, locus YLR102C, strain apc9, stronger effect = lower value 0.994 | S. cerevisiae deletion strains, locus YLR113W, strain HOG1, stronger effect = lower value 0.975 | S. cerevisiae deletion strains, locus YLR262C, strain YPT6, stronger effect = lower value 0.972 | S. cerevisiae deletion strains, locus YLR268W, strain sec22, stronger effect = lower value 1.05 | S. cerevisiae deletion strains, locus YLR330W, strain CHS5, stronger effect = lower value 0.982 | S. cerevisiae deletion strains, locus YLR342W, strain FKS1 (second series), stronger effect = lower value 0.998 | S. cerevisiae deletion strains, locus YLR371W, strain rom2, stronger effect = lower value 0.979 | S. cerevisiae deletion strains, locus YLR418C, strain cdc73, stronger effect = lower value 1 | S. cerevisiae deletion strains, locus YML016C, strain PPZ1, stronger effect = lower value 0.987 | S. cerevisiae deletion strains, locus YML032C, strain rad52, stronger effect = lower value 1.01 | S. cerevisiae deletion strains, locus YML124C, strain tub3, stronger effect = lower value 0.989 | S. cerevisiae deletion strains, locus YMR078C, strain ctf18, stronger effect = lower value 0.993 | S. cerevisiae deletion strains, locus YMR223W, strain ubp8, stronger effect = lower value 0.977 | S. cerevisiae deletion strains, locus YMR263W, strain SAP30, stronger effect = lower value 0.987 | S. cerevisiae deletion strains, locus YMR307W, strain GAS1, stronger effect = lower value 0.981 | S. cerevisiae deletion strains, locus YNL067W, strain RPL9B, stronger effect = lower value 1.01 | S. cerevisiae deletion strains, locus YNL128W, strain TEP1, stronger effect = lower value 0.969 | S. cerevisiae deletion strains, locus YNL153C, strain GIM3, stronger effect = lower value 0.994 | S. cerevisiae deletion strains, locus YNL183C, strain NPR1, stronger effect = lower value 0.903 | S. cerevisiae deletion strains, locus YNL233W, strain BNI4, stronger effect = lower value 0.999 | S. cerevisiae deletion strains, locus YNL250W, strain rad50, stronger effect = lower value 0.969 | S. cerevisiae deletion strains, locus YNL271C, strain bni1, stronger effect = lower value 1 | S. cerevisiae deletion strains, locus YNL298W, strain CLA4, stronger effect = lower value 0.992 | S. cerevisiae deletion strains, locus YNL307C, strain MCK1, stronger effect = lower value 0.993 | S. cerevisiae deletion strains, locus YNL322C, strain KRE1, stronger effect = lower value 0.989 | S. cerevisiae deletion strains, locus YNR052C, strain pop2, stronger effect = lower value 1.01 | S. cerevisiae deletion strains, locus YOL006C, strain TOP1, stronger effect = lower value 1.01 | S. cerevisiae deletion strains, locus YOL012C, strain htz1 0.939 | S. cerevisiae deletion strains, locus YOL147C, strain pex11, stronger effect = lower value 0.998 | S. cerevisiae deletion strains, locus YOR061W, strain CKA2, stronger effect = lower value 0.968 | S. cerevisiae deletion strains, locus YOR069W, strain VPS5, stronger effect = lower value 0.988 | S. cerevisiae deletion strains, locus YOR136W, strain idh2, stronger effect = lower value 0.986 | S. cerevisiae deletion strains, locus YOR144C, strain elg1, stronger effect = lower value 0.998 | S. cerevisiae deletion strains, locus YOR184W, strain ser1, stronger effect = lower value 0.981 | S. cerevisiae deletion strains, locus YOR231W, strain MKK1, stronger effect = lower value 0.957 | S. cerevisiae deletion strains, locus YOR316C, strain cot1, stronger effect = lower value 0.985 | S. cerevisiae deletion strains, locus YPL055C, strain LGE1, stronger effect = lower value 0.979 | S. cerevisiae deletion strains, locus YPL241C, strain CIN2, stronger effect = lower value 0.992 | S. cerevisiae deletion strains, locus YPL256C, strain CLN2, stronger effect = lower value 0.948 | S. cerevisiae deletion strains, locus YPR119W, strain clb2, stronger effect = lower value 0.989 | S. cerevisiae deletion strains, locus YPR141C, strain kar3, stronger effect = lower value 0.983 | S. cerevisiae deletion strains, locus YPR163C, strain tif3, stronger effect = lower value 1 | S. cerevisiae deletion strains, locus YPR167C, strain met16, stronger effect = lower value 0.992 | S. cerevisiae deletion strains, strain wtn01, stronger effect = lower value 0.996 | S. cerevisiae strains, strain wild type, stronger effect = lower value 0.978
